Only some compounds are listed: those with a hit (about 7% of all), similar ones and a draw of the others.
BAZ2B block: BAZ2B (human) inhibition; 4.4% of 360,000 active; Potency, µM (series often up to 114 µM), usual class: inhibitors; Q9UIF8; AlphaScreen BAZ2B-H3K14Ac peptide displacement; further: nearly all actives have a fitted effect of over 60% in size
Target sequence (Q9UIF8 whole entry, looked up): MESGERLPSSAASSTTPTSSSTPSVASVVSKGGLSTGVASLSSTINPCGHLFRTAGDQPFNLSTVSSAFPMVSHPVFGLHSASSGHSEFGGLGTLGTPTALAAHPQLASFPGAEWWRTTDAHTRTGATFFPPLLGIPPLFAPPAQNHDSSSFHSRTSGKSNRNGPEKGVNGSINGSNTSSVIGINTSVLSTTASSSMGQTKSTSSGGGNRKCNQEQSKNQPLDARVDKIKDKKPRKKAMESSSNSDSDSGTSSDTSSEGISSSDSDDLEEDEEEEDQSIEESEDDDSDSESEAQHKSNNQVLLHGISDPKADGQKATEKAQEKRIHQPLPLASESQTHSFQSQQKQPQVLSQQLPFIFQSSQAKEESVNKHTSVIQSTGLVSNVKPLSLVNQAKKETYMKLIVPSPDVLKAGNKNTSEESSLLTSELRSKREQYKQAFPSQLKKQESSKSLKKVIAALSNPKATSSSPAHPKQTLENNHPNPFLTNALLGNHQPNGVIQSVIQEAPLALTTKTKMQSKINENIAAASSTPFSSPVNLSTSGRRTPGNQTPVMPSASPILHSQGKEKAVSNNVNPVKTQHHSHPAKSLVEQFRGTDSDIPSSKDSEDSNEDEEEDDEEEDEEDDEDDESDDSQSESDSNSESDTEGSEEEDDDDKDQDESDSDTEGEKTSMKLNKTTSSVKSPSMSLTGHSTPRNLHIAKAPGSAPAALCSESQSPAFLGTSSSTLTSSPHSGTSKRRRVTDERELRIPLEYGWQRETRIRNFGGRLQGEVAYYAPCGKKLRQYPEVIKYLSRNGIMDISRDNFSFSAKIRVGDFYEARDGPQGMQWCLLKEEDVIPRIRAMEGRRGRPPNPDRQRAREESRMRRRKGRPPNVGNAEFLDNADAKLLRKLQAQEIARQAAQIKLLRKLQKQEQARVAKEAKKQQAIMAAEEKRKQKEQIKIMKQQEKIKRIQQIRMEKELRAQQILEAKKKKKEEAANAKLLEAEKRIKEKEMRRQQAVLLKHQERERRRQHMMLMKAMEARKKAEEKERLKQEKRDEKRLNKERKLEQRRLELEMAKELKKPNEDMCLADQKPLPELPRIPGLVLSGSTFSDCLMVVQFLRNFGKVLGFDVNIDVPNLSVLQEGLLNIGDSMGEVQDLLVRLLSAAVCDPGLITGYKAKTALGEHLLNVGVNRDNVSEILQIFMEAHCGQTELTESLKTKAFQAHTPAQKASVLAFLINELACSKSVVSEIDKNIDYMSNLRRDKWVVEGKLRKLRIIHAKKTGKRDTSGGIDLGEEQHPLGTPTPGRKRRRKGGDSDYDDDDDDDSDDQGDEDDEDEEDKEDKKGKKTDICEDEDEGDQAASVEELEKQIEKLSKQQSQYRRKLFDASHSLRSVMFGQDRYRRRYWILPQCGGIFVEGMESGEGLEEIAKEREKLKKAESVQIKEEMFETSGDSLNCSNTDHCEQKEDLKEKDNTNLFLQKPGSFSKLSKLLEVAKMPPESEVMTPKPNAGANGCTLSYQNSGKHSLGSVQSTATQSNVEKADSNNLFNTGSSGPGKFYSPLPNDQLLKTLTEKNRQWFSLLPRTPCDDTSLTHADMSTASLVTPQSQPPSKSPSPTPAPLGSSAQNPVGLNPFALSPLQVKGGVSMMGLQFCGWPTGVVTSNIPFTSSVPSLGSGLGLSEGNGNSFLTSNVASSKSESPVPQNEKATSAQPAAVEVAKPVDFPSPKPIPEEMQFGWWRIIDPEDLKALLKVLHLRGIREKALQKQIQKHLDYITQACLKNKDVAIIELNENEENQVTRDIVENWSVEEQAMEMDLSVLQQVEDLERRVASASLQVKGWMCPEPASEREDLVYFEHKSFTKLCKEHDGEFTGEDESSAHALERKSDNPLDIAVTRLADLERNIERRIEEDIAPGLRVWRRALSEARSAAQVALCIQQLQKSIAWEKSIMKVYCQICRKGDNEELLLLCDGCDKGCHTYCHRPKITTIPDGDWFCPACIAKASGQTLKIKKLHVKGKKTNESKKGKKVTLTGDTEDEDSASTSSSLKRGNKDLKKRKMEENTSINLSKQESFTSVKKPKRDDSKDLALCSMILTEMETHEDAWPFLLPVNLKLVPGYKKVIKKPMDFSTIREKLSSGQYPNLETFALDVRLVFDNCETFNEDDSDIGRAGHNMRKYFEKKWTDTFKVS
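Compounds, titrated to a top concentration of 110 uM, were incubated 30 min at room temperature with preformed BAZ2B/acetyl-K14 H3 peptide complex (50 nM each). Proximity signal was measured by AlphaScreen after 20 min with beads.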
PI5P4K alpha inh: PI5P4K alpha (human) kinase inhibition | P48426 | PI5P4Kalpha enzyme, ADP-Glo luminescence, 60 min; stronger effect = lower value | max response, % | 1.2% of 330,000 active | AID 652105; active means max response of -50% or lower; inconclusive means between -30% and -50%; inactive means -30% or higher; further: value at the top dose of about 77 µM
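ADP-Glo luminescence end-point after a 60 min room-temperature kinase reaction. PI5P4Kalpha and substrate in HEPES pH 7.4 buffer with EGTA, 0.1% CHAPS and 5% DMSO; ATP at 5 microM final.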
JMJD2A Tudor: JMJD2A Tudor domain (human) inhibition. Potency, µM (highest dose often 114 µM), actives largely listed as inhibitors. AlphaScreen JMJD2A-Tudor / H3K4me3 peptide binding. O75164. 4.4% of 390,000 active. AID 504339; further: nearly all actives have a fitted effect of over 50% in size
GCN5L2 inh: inhibitors of human GCN5L2 histone acetyltransferase. Q92830. GCN5L2 HAT assay, ThioGlo1 CoA-SH fluorescence. Potency, µM (series often up to 58.9 µM), hits mostly inhibitors. 0.21% of 390,000 active. AID 504327
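Preincubate 20nM GCN5L2 with compound 15 min, RT → add 50uM ThioGlo1 + 75uM H3(1-25) + 70uM acetyl-CoA → read fluorescence 0 and 20 min. Primary qHTS; fluorescent artifacts likely.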
HP1b chromo inh: HP1-beta chromodomain-methylated histone interaction inhibition; P83916; Potency, µM (doses to about 114 µM), usual class: inhibitors; AlphaScreen HP1-beta / biotin-H3K9me3 peptide binding; 0.56% of 390,000 active; AID 540317; further: nearly all actives have a fitted effect of over 70% in size
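HP1-beta protein (50 nM final) preincubated 30 min at room temperature with biotinylated H3(1-18)K9me3 peptide (50 nM) in PBS pH 7.4, 0.01% Tween-20, then compound added for 30 min. AlphaScreen streptavidin donor/nickel chelate acceptor beads (10 ug/mL final), 30 min dark, luminescence read.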
PLK1 PBD inh: blocks phosphopeptide binding to human PLK1 polo-box domain; Potency, µM, actives largely listed as inhibitors; Plk1 PBD binding of FITC phosphopeptide, fluorescence polarization; AID 720504; P53350; 2.8% of 360,000 active; further: series mostly up to about 57 µM; nearly all actives have a fitted effect of over 65% in size
Hits are given with their value; i = inactive; ? = inconclusive; nt = not tested or not shown; [ ] = dose if it differs, or a comment. Unless noted, the call rests on the fitted dose curve; in most records, active means well fitted curve in the direction sought with a large enough effect; inconclusive means small, poorly fitted or top-dose-only effect, or another doubt; inactive means no such curve, though single readings can be large; an effect the other way counts as inactive or inconclusive.

SMILES | BAZ2B block | PI5P4K alpha inh | JMJD2A Tudor | GCN5L2 inh | HP1b chromo inh | PLK1 PBD inh
COC(=O)c1c(C)nc(C)c(C(=O)OC)c1-c1ccc(OC)c(OC)c1 | i | i | i | i | i | i
Nc1nnc(SCC(=O)c2ccco2)s1 | i | nt | i | i | i | i
CCC1(CC)C(=O)Nc2ccccc21 | nt | i | i | nt | i | i
O=C1NC(=O)N(C2CCCCC2)CC1Br (stereo not drawn) | nt | i | i | nt | i | i
S=c1[nH]nc(CCc2ccccc2)n1Cc1ccccc1 | i | i | ? | i | i | i
C=CCn1c(C)cc(/C([O-])=C(/C(=S)Nc2ccc(OC(F)F)cc2)[n+]2ccc(N(C)C)cc2)c1C | 45µM | i | ? | i | ? | i
Cc1cc2c(s1)c1cnn(Cc3ccccc3F)c(=O)c1n2Cc1ccccc1F | nt | nt | i | nt | nt | nt
O=C(N/N=C1/CC2C=CCC12)c1ccco1 (stereo not drawn) | i | i | 50µM | i | i | 30µM
CCOc1ccc2oc(-c3ccccc3)c(C(N)=O)c2c1 | i | i | i | i | i | i
CC(C)(C)C(=O)Nc1cccc(C(=O)c2cccc(NC(=O)C(C)(C)C)c2)c1 | i | i | ? | i | i | 24µM
CC(C)C(=O)N1CCC(n2nccc2NC(=O)CCc2ccccc2)CC1 | i | i | 25µM | i | i | 3.4µM
Cc1cc2nc3c(=O)n(CCc4ccccc4)c(=O)[nH]c3nc2cc1N | i | -86 | i | ? | i | 2.7µM
O=C(COC(=O)c1ccccc1Oc1ccccc1)NCc1ccco1 | 28.2µM | ? | 56.2µM | i | ? | ?
O=C1CC2(CCN(C(=O)c3ccccc3[N+](=O)[O-])CC2)Oc2ccccc21 | i | i | i | i | i | i
C=C(C)CC1Nc2ccccc2NC1CC(=C)C (stereo not drawn) | 50µM | i | 79µM | i | i | i
CN1CCN(CCCCOc2ccc(Br)cc2)CC1 | 56µM | i | 20µM | i | ? | i
CCCNC(=S)NC1CC2CCCC(C1)N2Cc1ccc(F)cc1 (stereo not drawn) | i | i | i | i | i | i
Cc1cc2c(s1)c1cnn(Cc3c(Cl)cccc3Br)c(=O)c1n2C | nt | nt | i | nt | nt | nt
CCc1ccc(S(=O)(=O)N2CCCC(N3CCN(c4ccc(OC)cc4)CC3)C2)cc1 (stereo not drawn) | 14µM | i | 40µM | i | ? | i
Cc1ccc(C(=O)Nc2ccc3c(c2)OCO3)cc1 | i | nt | i | i | i | i
O=C(C1=C(O)C(=O)N(c2nccs2)C1c1ccccc1)c1cc2ccccc2o1 (stereo not drawn) | 39.8µM | -51.8 | i | i | i | ?
CSCCC(NS(=O)(=O)c1ccc(C)cc1)C(=O)N1CCN(S(=O)(=O)c2ccc(F)cc2)CC1 (stereo not drawn) | i | i | i | i | i | i
CCCSC1=N/C(=C\C=C\c2ccco2)C(=O)S1 | 11µM | -67 | 16µM | i | 35µM | i
CCN(Cc1ccccc1)C(=O)C1CCN(Cc2sccc2C)CC1 | i | i | 2.8µM | i | ? | i
CCN(CC)S(=O)(=O)c1cc(NC(=O)c2ccccc2OCc2c(C)noc2C)ccc1C | nt | i | 89µM | nt | i | i
SMILES | BAZ2B block | PI5P4K alpha inh | JMJD2A Tudor | GCN5L2 inh | HP1b chromo inh | PLK1 PBD inh
O=C(COC(=O)c1ccccc1C(=O)c1ccccc1)NCc1ccc(F)cc1 | i | i | ? | i | i | 23.8µM
O=[N+]([O-])c1ccc(CNc2ccc(F)cc2)s1 | 40µM | i | ? | i | i | i
COCc1cc(C)nc(OCC(=O)N/N=C/c2ccccc2O)c1C#N | 79µM | i | i | i | i | i
CCN(C(=O)c1cc2c(=O)n(CC)c3ccccc3c2s1)c1cccc(C(F)(F)F)c1 | i | nt | i | i | i | nt
Cn1c(=NC(=O)c2ccccc2[N+](=O)[O-])sc2cc(S(C)(=O)=O)ccc21 | i | i | i | i | i | i
Cn1c2cc(S(C)=O)sc2c2cnn(Cc3cccc(N)c3)c(=O)c21 (stereo not drawn) | nt | nt | i | nt | nt | nt
O=C1CCN(Cc2ccco2)C(=S)N1 | nt | i | i | nt | i | i
NC1(C(=O)O)CCCCC1c1ccccc1 (stereo not drawn) | nt | i | 1.4µM | nt | i | i
CC(C)N(Cc1nc(-c2ccccc2)no1)C(=O)CSc1ccccc1 | i | nt | i | i | i | 15µM
Cc1ccc(Nc2cc(C)c(O)c(C)c2)cc1 | 7.08µM | i | 39.8µM | i | 50.1µM | 26.7µM
CC1CCN(C(c2ccccc2)c2sc3nc(-c4ccco4)nn3c2O)CC1 (stereo not drawn) | i | nt | i | i | i | nt
Cc1ccc(NC(=O)COC(=O)c2ccc(NC(=O)CC#N)cc2)cc1S(=O)(=O)N1CCOCC1 | nt | i | i | i | i | i
CSc1ccc(C2C(C#N)=C(N)Oc3c2ccc(=O)c2c(C)oc(C)c32)cc1 (stereo not drawn) | ? | -65 | 56µM | ? | ? | i
COC(=O)c1[nH]c2ccccc2c1NC(=O)CN1CCN(c2cccc(OC)c2)C(C)C1 (stereo not drawn) | ? | i | 15.8µM | i | ? | i
N#Cc1nc(Nc2cc(F)cc(F)c2)nc(Nc2cc(F)cc(F)c2)n1 | nt | nt | i | nt | nt | nt
CCOc1cc(/C=C2/C(=N)N3OC(C)=CC3=NC2=O)ccc1OC(=O)c1ccco1 | i | i | i | i | i | i
O=C(Nc1ccc(S(=O)(=O)Nc2nccs2)cc1)c1ccncc1 | nt | i | nt | nt | nt | i
O=C1COc2ccc(C(=O)COC(=O)/C=C/c3ccc(Br)o3)cc2N1 | 45µM | -80 | ? | i | i | ?
CNC(=S)NNc1nc(C)cc(C)n1 | i | i | ? | i | 79µM | i
COc1cccc(C2c3c(ncn(-c4ccccc4OC)c3=N)Oc3ccc4ccccc4c32)c1 (stereo not drawn) | nt | nt | 56µM | nt | nt | nt
O=C(NCCC1=CCCCC1)c1ccc2c(c1)ncn2-c1ccc(F)c(F)c1 | i | nt | i | i | i | nt
CC1=CC(=O)O[C@@H]1[C@@]1(C)C[C@H]2OC(=O)C[C@H]3[C@@H](C)C(=O)C(O)=C1[C@@]23CO | i | i | i | i | i | i
CCNc1nc(CC)nc2c1oc1ccccc12 | ? | nt | i | i | i | i
CCOc1c(Cl)cc(C(=O)N(Cc2ccc(N(C)C)cc2)Cc2ccco2)cc1Cl | 13µM | nt | 13µM | i | i | nt
COc1ccc(CCNC(=O)CCc2c(C)nc3cc(-c4ccccc4OC)nn3c2C)c(OC)c1 | i | nt | i | i | i | nt
CCN(CC)C(=O)Oc1ccc(Cl)c2cccnc12 | i | i | i | i | i | i
CN(CC(=O)NCc1ccccc1Cl)S(=O)(=O)c1ccc2c(c1)c(=O)n(C)c(=O)n2C | i | nt | i | i | i | nt
CCc1nc2c(OCc3ccc(C(F)(F)F)cc3)cccn2c1N(C)C(=O)C1CC1 | nt | i | nt | nt | nt | i

Bioassay records from PubChem BioAssay.
